Screening results: PubChem BioAssay, National Center for Advancing Translational Sciences (NCATS)
IL-1B inflam inh – inflammasome signaling inhibition, IL-1 beta readout | 4.7% of 360,000 active | activity change, % at 57.5 µM | THP-1 LPS/ATP IL-1B secretion, AlphaLISA, 16 h; hits give low values | AID 743279; in the data active = activity change below about -50%; inconclusive = mostly about -30% to -49%
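THP-1 cells pretreated 1 hr with compounds (up to 57.5 uM final), then stimulated with LPS (250 ng/mL final) plus ATP (1.25 mM final); secreted IL-1B measured by AlphaLISA after 16 hr, decreased signal indicating inhibition.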
HT1080 IDH1KD tx – kills HT-1080 cells with IDH1 knockdown | HT-1080 IDH1 knockdown viability, ATP luminescence, 48 h | Potency, µM (doses to about 46.1 µM), most hits filed as cytotoxic | 2% of 360,000 active | AID 686971
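Cytotoxicity counter-line: IDH1KD HT-1080, 48 h, CellTiter-Glo. Curves classed by r2, magnitude and activity.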
HT1080-NT tox – kills 2HG-producing HT-1080-NT fibrosarcoma cells; AID 686970; HT-1080-NT fibrosarcoma viability, CellTiter-Glo ATP luminescence, 48 h; 1.6% of 360,000 active; Potency, µM (series often up to 46.1 µM), usual class: cytotoxic;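 note: NT is the 2HG producing partner of a matched IDH1 knockdown line; nearly all actives have a fitted effect of over 55% in size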
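Read-out is CellTiter-Glo luminescence after 10 minutes at room temperature, following 48 hours' compound treatment of HT-1080-NT cells (750 cells/well, RPMI, 5% FBS, 37 degrees C).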
DT40 TDP1 CPT – growth inhibition of DT40 Tdp1-/-;hTDP1 cells with camptothecin (screen for TDP1 inhibitors); AID 686979; 12% of 420,000 active; chicken DT40 Tdp1-/-;hTDP1 cells + 20 nM CPT, ATP luminescence, 48 h; Potency, µM (titrated, usually from 46.2 µM), most hits filed as inhibitors; note: nearly all actives have a fitted effect of over 55% in size
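Chicken DT40 Tdp1-/- cells complemented with human TDP1, 400 cells/well, exposed to compounds plus 20 nM camptothecin for at least 48 h at 37 C; viability read as ATP content by CellTiter-Glo luminescence.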
DT40 TDP1 no CPT – qHTS for Inhibitors of human tyrosyl-DNA phosphodiesterase 1 (TDP1): qHTS in cells in absence of CPT. DT40 Tdp1-/- hTDP1 cells, no CPT, ATP luminescence, 48 h. Potency, µM (highest dose often 46.2 µM), usual class: inhibitors. 15% of 420,000 active; note: nearly all actives have a fitted effect of over 55% in size
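Chicken DT40 Tdp1-/- cells complemented with human TDP1, screened without camptothecin (DMSO vehicle only), 400 cells/well. Compounds pin-transferred, cells incubated at 37 °C for at least 48 hr. Growth read as ATP-dependent luminescence (CellTiter-Glo, 30 min at RT).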
Hits are given with their value; - = inactive; ? = inconclusive; . = no result given; ! = not confirmed by another sample. Shown are actives, neighbours in structure and some others; about 19% of the full set was active somewhere. Unless noted, calls come from the whole dose curve; as a rule, active = well fitted curve in the direction sought with a large enough effect; inconclusive = small, poorly fitted or top-dose-only effect, or another doubt; inactive = no such curve, though single readings can be large; an effect the other way counts as inactive or inconclusive.

SMILES | IL-1B inflam inh | HT1080 IDH1KD tx | HT1080-NT tox | DT40 TDP1 CPT | DT40 TDP1 no CPT
COc1cc(CNC2CCCC2)cc(Cl)c1OCc1ccccc1F | -76 | 13µM | ? | 16µM | 13µM
CCOc1ccc(/C=C2\SC(=S)N(CC(=O)NCCCN3CCOCC3)C2=O)cc1 | - | - | - | - | -
COc1ccc(N2CCN(C(=O)CNC(=O)Cc3ccc(Cl)cc3)CC2)cc1 | - | 21µM | ? | 5.2µM | 5.8µM
CCCCN(C(=O)c1oc2ccc(OCC)cc2c1C)c1c(N)n(CC(C)C)c(=O)[nH]c1=O | - | - | - | - | -
COc1ccc(-c2nc(N/N=C(\C)c3ccc(O)cc3)c3ccccc3n2)cc1 | - | ? | ? | 20.6µM | 7.31µM
Cc1ccc(CCNC(=O)CN(c2ccc(C)cc2)S(=O)(=O)c2c(C)noc2C)cc1 | - | - | - | ? | 16µM
CCOC(=O)c1c(C)[nH]c(C)c1S(=O)(=O)N1CCCC(C(=O)N2CCN(c3cccc(C)c3C)CC2)C1 (centres undefined) | . | . | . | 14.6µM | ?
O=C(Cn1ncc2c3ccccc3n(Cc3ccc(F)cc3)c2c1=O)NCCCN1CCCCC1 | . | . | . | - | -
Cc1nc(C)c(C(=O)N(c2ccccc2F)C(C(=O)NCC2CCCO2)c2ccccc2)s1 (centres undefined) | - | - | - | 25.9µM | ?
CN(C)CC(CCC(CN(C)C)C(=O)c1ccccc1)C(=O)c1ccccc1 (centres undefined) | -99.7 | 5.8µM | 3.26µM | 1.46µM | 1.64µM
CC(=O)c1ccc(NC(=O)COc2ccccc2-c2nc(C(C)C)no2)cc1 | . | . | . | - | ?
CCOC(=O)c1c(C)sc2c1N(C(C)=O)c1cc(Cl)ccc1S2 | - | - | - | ? | 16.4µM
Cc1ccc(NS(=O)(=O)c2cc([N+](=O)[O-])ccc2NNC(=S)Nc2cccc(Cl)c2)c(C)c1 | - | ? | ? | ? | ?
c1ccc2c(-c3cc(NCc4ccncc4)n4nccc4n3)cccc2c1 | - | - | ? | - | -
Cc1ccc(SCC(=O)Nc2ccc(N3CCN(C)CC3)c(F)c2)cc1 | - | - | - | ? | 21µM
COc1ccccc1-c1ccc2ncnc(NCc3cccnc3)c2c1 | . | . | . | 8.2µM | 6.5µM
Clc1cccc(-c2nc3ccc(Cl)cn3c2Cc2ccccc2)c1 | - | ? | - | ? | 16µM
O=C(C1CCC(CNc2nc(=S)[nH]c3ccccc23)CC1)N1CCN(c2ccc(F)cc2)CC1 (centres undefined) | -72 | ? | ? | 2.6µM | 4.6µM
COc1ccccc1CNc1cc(-c2ccccc2C)ncn1 | . | . | . | 4.1µM | 4.1µM
CCOc1ccc(C2=C(C=Nc3c(C)n(C)n(-c4ccccc4)c3=O)C(c3ccc(F)cc3)c3ccccc3O2)cc1 (centres undefined) | - | - | - | 23.1µM | ?
CC1=C(C(=O)N2CCOCC2)CC(CC(=O)NC2CCCCC2)C(=O)N1Cc1ccc(C(C)(C)C)cc1 (centres undefined) | - | - | - | ? | 21µM
Cc1cccnc1NC(=O)c1ccc2c(c1)OCCO2 | - | - | - | - | -
COc1cc2nc(N3CCCN(C)CC3)nc(NC3CCNCC3)c2cc1OC | . | - | - | 11µM | 13µM
CCN(CC)C(=S)SC1CCCCN(C(=O)c2ccccc2)C1=O (centres undefined) | - | - | - | 18µM | -
CN(C)Cc1ccccc1-c1nccc(N(C)C)n1 | . | . | . | - | ?
SMILES | IL-1B inflam inh | HT1080 IDH1KD tx | HT1080-NT tox | DT40 TDP1 CPT | DT40 TDP1 no CPT
Oc1ccc(/C=C/c2ccc3cccc(O)c3n2)cc1Br | - | - | ? | ? | ?
CC(=O)Nc1ccc(C2=NNC(=Nc3ccc(S(=O)(=O)N4CCOCC4)cc3)SC2)cc1 | -52 | ? | - | ? | ?
CC(C)(C)NC(=O)c1nc2nc(-c3ccccc3)cc(C(F)(F)F)n2n1 | - | - | - | - | -
COc1cccc(CN(C(=O)c2oc3ccc(Br)cc3c2C)C2CCS(=O)(=O)C2)c1 (centres undefined) | . | . | . | 15µM | 16µM
CCCc1[nH]n(-c2nc3ccccc3s2)c(=O)c1C=NCCCOC | ? | - | - | - | -
COCc1cc(=O)n2[nH]cc(-c3ccccc3)c2n1 | - | - | - | ? | ?
COc1ccc(C(C(=O)NCC2CCCO2)N(Cc2cccs2)C(=O)c2snc(C(N)=O)c2N)cc1 (centres undefined) | - | - | - | 16.4µM | 10.3µM
CCN(CC)C(=O)[C@H]1CC(CC(=O)NCCCN(C)C)C(=O)N2CCc3c([nH]c4ccccc34)[C@]12C (some centres undefined) | - | - | - | - | -
CCCNC(=O)CN1C(=O)c2c(c3ccccc3n2C)C1c1ccc(OC)cc1 (centres undefined) | . | . | . | ? | 13µM
CCOc1cc(/C=C(/C#N)c2nc3ccccc3[nH]2)ccc1Oc1ccc([N+](=O)[O-])cn1 | ? | - | - | 13µM | ?
Nc1[nH]n2c(=O)c3c(nc2c1N=Nc1ccc(Cl)cc1)CCCC3 | - | - | - | ? | ?
NCCCCCc1nnc(SCc2ccc(Cl)c(Cl)c2)o1 | - | - | - | - | -
O=C(N/N=C/c1cc(Br)c(Br)o1)c1cccnc1 | - | ? | ? | 16µM | 18µM
CCOC(=O)C1=C(C)NC(=O)NC1c1c(OC)ccc2ccccc12 (centres undefined) | - | - | - | - | -
CCOC(=O)CNC(=O)CSc1ncnc2c1cnn2-c1ccc(Cl)cc1 | - | - | - | - | -
COc1ccc(NS(=O)(=O)c2ccc(C)c(NC(=O)c3ccc(C)c(S(=O)(=O)N4CCOCC4)c3)c2)cc1 | - | - | - | ? | 15µM
O=c1cc(CSc2n[nH]c(-c3ccccc3)n2)[nH]c2ccccc12 | . | . | . | 26µM | 26µM
CCOc1ccc(NC(=O)c2ccc(NC(=O)CCS(=O)(=O)c3cccs3)cc2)cc1 | . | . | . | - | -
CN1CCN(S(=O)(=O)c2ccc(Nc3cccc(Cl)c3)c([N+](=O)[O-])c2)CC1 | - | - | - | ? | 23µM
CCc1ccc(NC(=O)N2CC=C(c3c[nH]c4ccccc34)CC2)cc1 | . | . | . | 5.8µM | 5.2µM
COc1cc(OC)c(S(=O)(=O)Nc2ccccc2N2CCCCC2)cc1NC(C)=O | - | - | - | - | -
N#CCC(=O)Nc1ccc(C(=O)OCC(=O)N=c2sccn2Cc2ccccc2Cl)cc1 | - | - | - | ? | ?
CCOC(=O)Cc1csc(N/N=C\c2cccc(Br)c2)n1 | - | - | - | 13µM | ?
COc1ccc(OC)c(S(=O)(=O)N2CCC(c3nc4ccccc4[nH]3)CC2)c1 | - | - | - | ? | ?
CCCS(=O)(=O)N1CCC(n2c(C)nc3cccnc32)CC1 | . | . | . | 18µM | 18µM
CCCN(C(=O)c1ccccc1Cc1ccccc1)C1CCS(=O)(=O)C1 (centres undefined) | - | - | - | - | -
